Compound activity (PubChem BioAssay)
Rows were chosen to be rich in hits. Some 2.9% of all compounds tested hit in one or more screens of this group.
Candida biofilm – clotrimazole potentiators killing Candida biofilms, primary screen, with clotrimazole, Alamar Blue; C. albicans biofilm + clotrimazole; inhibition, % at 6 µM; 85,000 compounds, 0.14% hits; AID 834, 2007;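 active = inhibition above 20%; inactive = inhibition below 20%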;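 also: preformed 24 hr biofilms exposed to compound for 48 hr; 0% = biofilm without compound and 100% = blank killed by clotrimazole plus chlorhexidine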
F-actin modifier – modifiers of F-actin cytoskeleton organization, primary screen, imaging, HUVEC, phalloidin staining, high-content imaging; HUVEC TNFa F-actin phalloidin imaging; inhibition, % at 2 µM; 91,000 compounds, 0.18% hits; AID 836, 2007;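 active = inhibition above the batch mean plus 3 SD and confirmed as a hit by visual image inspection, cut at about 30% in these data, passing the limit was not always enough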
ERb SRC1 inh – inhibitors of ERβ-SRC1 coactivator interaction, primary screen, biochemical, TR-FRET, ERβ LBD, SRC-1 peptide; Estrogen receptor beta (Homo sapiens), Q92731; TR-FRET ER-beta LBD / SRC1-Cy5 peptide binding; receptor agonist-loaded with 1 µM estradiol; inhibition, % at 25.6 µM; 86,000 compounds, 1.3% hits;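 active = compounds whose percent inhibition of the receptor-coactivator binding signal exceeds about 50% in the single-dose screen, limit read from the data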;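 also: 0% = receptor plus peptide wells without compound and 100% = peptide-only wells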
ERa coact pot – enhancers of ERα–SRC-1 coactivator binding, primary screen, biochemical, TR-FRET, ERα LBD, low estradiol; coactivator binding (% of control), % at 25.6 µM; 86,000 compounds, 1.3% hits; TR-FRET ERalpha-LBD/SRC-Cy5 coactivator binding, 2 h; 100 = basal binding, no effect; Estrogen receptor (Homo sapiens), P03372; in the data active = activity above about 200%;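 also: binding measured in presence of low estradiol as agonist stimulus; 0% = peptide alone without receptor and 100% = receptor with peptide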
Target sequence (P03372 whole entry, looked up, the tested form may be a part): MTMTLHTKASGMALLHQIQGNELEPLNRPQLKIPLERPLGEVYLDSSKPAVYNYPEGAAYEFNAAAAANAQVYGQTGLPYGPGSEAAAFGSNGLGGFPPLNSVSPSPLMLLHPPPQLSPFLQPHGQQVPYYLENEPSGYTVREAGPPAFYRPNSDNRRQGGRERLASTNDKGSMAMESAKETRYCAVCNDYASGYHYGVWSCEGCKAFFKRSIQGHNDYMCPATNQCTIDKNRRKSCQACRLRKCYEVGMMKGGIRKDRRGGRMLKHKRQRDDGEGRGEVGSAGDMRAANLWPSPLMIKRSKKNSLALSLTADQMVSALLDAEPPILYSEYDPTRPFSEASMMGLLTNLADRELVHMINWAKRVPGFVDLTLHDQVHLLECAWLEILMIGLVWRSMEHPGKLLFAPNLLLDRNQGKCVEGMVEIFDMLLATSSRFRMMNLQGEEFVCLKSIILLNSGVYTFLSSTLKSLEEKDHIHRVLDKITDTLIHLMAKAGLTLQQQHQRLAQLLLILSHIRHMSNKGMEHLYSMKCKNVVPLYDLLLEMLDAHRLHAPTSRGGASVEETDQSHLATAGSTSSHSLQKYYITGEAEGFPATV
E-sel TNF inh – E-selectin induction blockers in HUVEC – imaging, immunofluorescence, high content, primary screen | HUVEC TNFa-induced E-selectin immunofluorescence | inhibition, % at 2 µM | 120,000 compounds, 0.71% hits;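 active = inhibition above the batch mean plus 3 SD, and confirmed as a hit on visual image review, cut at about 43% in these data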;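 also: 0% = TNF-stimulated DMSO wells and 100% = unstimulated control wells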
ERa SRC1 inh – ERα–SRC-1 coactivator interaction inhibitors, primary screen, biochemical, TR-FRET, ERα LBD, estradiol-bound. Estrogen receptor (Homo sapiens), P03372. TR-FRET ER-alpha LBD / SRC-1 peptide. inhibition, % at 25.6 µM. 86,000 compounds, 1.7% hits. AID 629, 2007; in the data active = inhibition above about 50%;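 also: 0% = receptor plus peptide control and 100% = peptide only without receptor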
* = called active by the depositor; / = no result shown; [ ] = another dose, or the depositor's remark.

SMILES | Candida biofilm | F-actin modifier | ERb SRC1 inh | ERa coact pot | E-sel TNF inh | ERa SRC1 inh
Cc1ccc(NC(=S)N2CCC(N(C)CC3CCCO3)CC2)c(C)c1 (stereo not given) | 2 | 2 | -10 | 106 | / | 18
COC(=O)Cn1cnc2c1c(=O)n(C)c(=O)n2C | 3 | 0 | 25 | 96 | 100* | 21
COc1ccc(OCCOC(=O)c2ccc(-n3cnnn3)cc2)cc1 | 5 | -9 | 1 | 101 | -8 | -5
O=C(Nc1cc(C(F)(F)F)ccc1N1CCOCC1)C1Cc2ccccc2CN1C(=O)c1ccco1 (stereo not given) | 3 | 4 | 55* | 14 | 12 | 91*[fluorescence artefact?]
O=C(CSc1ccc(Cl)cc1)NCC1CCCO1 (stereo not given) | 65* | -2 | -2 | 96 | 8 | -1
Cc1ccc(Cl)cc1N1CCN(S(=O)(=O)c2ccc3c(c2)oc(=O)n3C)CC1 | 2 | 1 | 37 | 83 | 1 | -1
CCc1cc2cc(C(=O)Nc3ccccc3F)sc2s1 | 0 | -9 | -1 | 152 | -29 | -25
CCOc1ccc(C)cc1-n1nc2ccccc2n1 | 3 | 7 | -3 | 124 | 51* | -7
Cc1ccc(S(=O)(=O)/N=S(\C)CC2CC2(Cl)Cl)cc1 (stereo not given) | 3 | 0 | 5 | 105 | / | 0
CCc1cc2c(SCC(=O)Nc3cc(C)on3)ncnc2s1 | / | / | / | / | 35 | /
CCOC(=O)N1CCC(NC(=O)c2ccc3c(=O)n4c(nc3c2)CCCC4)CC1 | 5 | 36 | -1 | 104 | 64* | 1
CCC(=O)NC(c1ccc([N+](=O)[O-])cc1)c1c(O)ccc2ccccc12 (stereo not given) | / | -31 | / | / | 100* | /
O=C(Cn1cc(C(=O)C(F)(F)F)c2cc(Br)ccc21)N1CCOCC1 | / | / | / | / | 61* | /
Cc1ccc(C(C(=O)NC(C)(C)C)N(Cc2ccco2)C(=O)CCC(=O)Nc2nccs2)cc1 (stereo not given) | 5 | 25 | -7 | 99 | 12 | -8
CN(C)c1ccc(N2CN=C3SCC(=O)N3C2)cc1 | 3 | 16 | 86*[fluorescence artefact?] | 92 | -24 | 20
COc1ccc(C2=[N+]([O-])C(C)(C)N(O)C2C)cc1 (stereo not given) | 2 | 0 | -9 | 101 | -26 | -19
Cc1sc2nc3c(C(=O)N4CCN(c5ccccn5)CC4)cccn3c(=O)c2c1C | / | 4 | / | / | 16 | /
O=C(c1cc(-c2ccncc2)nc2ccc(Br)cc12)N1CCN(c2ccccn2)CC1 | 0 | 84* | -6 | 96 | -18 | 7
O=Cc1ccc(OCc2ccccn2)cc1 | 6 | 15 | 12 | 99 | 45* | 8
CC1CN(c2nc3ccccn3c(=O)c2/C=C(\C#N)S(=O)(=O)c2ccccc2)CC(C)O1 (stereo not given) | 4 | 5 | 0 | 108 | -18 | -2
Clc1ccc(CNc2ccc3nnc(-c4ccccc4)n3n2)cc1 | / | / | / | / | 76* | /
CCCCCCCC1CC(/C(C)=N/NC(N)=O)OC1=O (stereo not given) | / | / | / | / | 17 | /
Cc1ccc2nc(N3CCN(S(=O)(=O)c4ccc5c(c4)OCCO5)CC3)c(C#N)cc2c1 | 0 | -22 | 56*[fluorescence artefact?] | 258*[fluorescence artefact?] | -16 | 49
O=c1c2ccccc2n2c(-c3cccc(F)c3)nnc2n1Cc1ccccc1 | / | / | / | / | 74* | /
COC(=O)c1ccc(CSc2nc3c(cnn3-c3ccccc3)c(=O)[nH]2)o1 | 7 | 4 | -18 | 258*[fluorescence artefact?] | -9 | -38
SMILES | Candida biofilm | F-actin modifier | ERb SRC1 inh | ERa coact pot | E-sel TNF inh | ERa SRC1 inh
O=C(CN(CC1CCCO1)C(=O)CCC(=O)Nc1nccs1)NCC1CCCO1 (stereo not given) | 4 | 48 | -16 | 126 | 0 | -9
CCCN1C(=O)/C(=c2\sc3nc(=O)c(Cc4ccc(C)cc4)nn3c2=O)c2ccccc21 | / | / | / | / | -7 | /
CCOc1ccc(-c2cc(C(=O)OC)[nH]n2)cc1 | / | / | / | / | 12 | /
CC(=O)OC1=C(C#N)Cn2ccc3cccc1c32 | 3 | -13 | 46 | 63 | 4 | 61*[fluorescence artefact?]
CCCCNC(=O)COc1ccccc1[N+](=O)[O-] | / | / | / | / | 11 | /
Cc1ccc(NC(=O)c2cccs2)cc1 | 3 | -21 | -2 | 94 | 14 | -10
COc1ccccc1NC(=O)CSc1nnc(-c2ccc(NC(C)=O)cc2)n1C | / | 0 | / | / | 67* | /
COc1ccc2cc(C#N)c(SCC(=O)N3CCCC3)nc2c1 | 5 | 11 | -6 | 95 | 16 | -14
Cc1cc(C(=O)CN2C(=O)C(=O)N(Cc3ccccc3)C2=O)c(C)n1-c1ccc2c(c1)OCCO2 | / | / | / | / | -5 | /
O=C(N/N=C/c1cccc(Oc2ccc([N+](=O)[O-])cc2[N+](=O)[O-])c1)c1cncc(Br)c1 | 4 | 1 | 39 | 23 | 2 | 96*
Cc1nn(Cc2ccc(C(=O)Nc3nc4c(C)cccc4s3)o2)c(C)c1Br | 3 | 22 | 27 | 136 | 6 | 50*
COC(=O)c1sc(NC(=O)CSc2nc3cccnc3n2C2CCCCC2)nc1C | 2 | -4 | 61*[fluorescence artefact?] | 81 | / | 72*[fluorescence artefact?]
COc1cc(S(=O)(=O)Nc2ccccc2C)ccc1Cl | 0 | 6 | -7 | 86 | -19 | -2
COc1ccccc1NC(=O)COc1ccccc1 | -2 | -6 | -3 | 110 | -10 | -3
Cc1ccc(/C=c2\sc3nc(-c4ccccc4Br)nn3c2=O)o1 | 6 | 8 | 66* | 60 | -16 | 85*[fluorescence artefact?]
Cc1c(Cl)cccc1NC(=O)CN1CCN(CCN=CC2=C(O)CC(c3ccccc3)CC2=O)CC1 (stereo not given) | / | / | / | / | -5 | /
O=C(Cc1coc2cc3c(cc12)CCC3)OCc1cc(=O)n2c(n1)sc1ccccc12 | 10 | 43 | 72* | 136 | 5 | 76*
O=C(NC1CCCC1)c1ccc2nc(-c3ccco3)c(-c3ccco3)nc2c1 | 3 | 15 | 93*[fluorescence artefact?] | 11 | -1 | 94*[fluorescence artefact?]
C[n+]1cnc(-c2ccccc2)cc1-c1ccccc1 | / | / | / | / | -10 | /
CN1CCN(c2ccccc2NC(=O)c2cc(Br)ccc2Cl)CC1 | 4 | 4 | 45 | 18 | 13 | 82*[fluorescence artefact?]
COc1cc(N2CCCC2)c(OC)cc1/C=c1/sc2nc3ccccc3n2c1=O | 6 | 31* | 74*[fluorescence artefact?] | 19 | / | 97*[fluorescence artefact?]
COc1ccc(-n2c(SCCC#N)nnc2-c2cc(Cl)ccc2OC)cc1Cl | 4 | / | 46 | 399*[fluorescence artefact?] | / | 47
O=C(Nc1ccccc1)N1CCC(c2ccccc2)C1 (stereo not given) | 4 | 65* | 1 | 123 | 21 | 4
COc1cc(NC(=O)c2ccco2)c(OC)cc1NC(=O)Nc1ccc(Cl)cc1 | -4 | 6 | 12 | 68 | / | 22
O=c1c2c3nc4ccccc4nc3n(-c3ccc4c(c3)OCCO4)c2ncn1C1CCCC1 | -1 | / | -1 | 97 | / | 1
COc1ccccc1C(=O)Nc1nc(-c2cccs2)c(NC(C)=O)s1 | 6 | 11 | 35 | 72 | -15 | 66*
